Screens (PubChem)
CHX counter – Cycloheximide Counterscreen for Small Molecule Inhibitors of Shiga Toxin. cell reporter, cycloheximide protein synthesis inhibition counterscreen. max response, %. hit rate 12% among 300,000; in the data active means max response mostly above about 13%, no sharp cut-off; inactive means mostly below about 14%; further: read at 38.3 µM for the half of the compounds with a filed dose; 0% is about no effect
Shiga toxin inh – A qHTS for Small Molecule Inhibitors of Shiga Toxin | Vero cells, Shiga toxin protein synthesis inhibition reporter | inhibition, % at 38.7 µM | hit rate 9.2% among 290,000 | AID 2315, 2010; in the data active means inhibition mostly above about 28%, no sharp cut-off; inactive means mostly below about 43%; further: 0% is about no effect
Giardia FBPA inh – qHTS Assay for Inhibitors of Fructose-1,6-bisphosphate Aldolase from Giardia Lamblia. A8B2U2. purified Giardia FBPA. Potency, µM (titrated, usually from 59.6 µM), for inactives: at the top dose activity, negative = inhibition, hits mostly inhibitors. hit rate 0.71% among 290,000. AID 2451, 2010; further: potency means the concentration at half of the fitted maximal effect; on the % scale 0 is the no-effect control and ±100 the full control effect; nearly all actives have a fitted effect of over 55% in size
Target sequence (A8B2U2 whole entry, looked up): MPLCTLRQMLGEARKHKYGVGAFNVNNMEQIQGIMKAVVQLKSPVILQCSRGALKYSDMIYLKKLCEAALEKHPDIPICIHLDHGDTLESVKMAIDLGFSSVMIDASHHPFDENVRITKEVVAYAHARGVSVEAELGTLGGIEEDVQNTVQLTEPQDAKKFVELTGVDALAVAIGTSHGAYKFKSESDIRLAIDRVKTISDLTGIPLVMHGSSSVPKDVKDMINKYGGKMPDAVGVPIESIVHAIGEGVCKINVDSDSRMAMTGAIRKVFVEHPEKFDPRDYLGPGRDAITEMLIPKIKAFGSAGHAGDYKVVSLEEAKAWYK
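40 nM FBPA preincubated 10 min at RT with compound (up to 57.5 uM final), then substrate plus GAPDH/TPI/NAD/arsenate coupling and diaphorase/resazurin added. Fluorescence read after 20 min at RT, 525/598 nm.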
Pf growth 96h – Primary qHTS for delayed death inhibitors of the malarial parasite plastid, 96 hour incubation. hit rate 6.9% among 320,000. Potency, µM (series often up to 28.7 µM), without a hit: at the highest dose activity change, negative = inhibition, most hits filed as inhibitors. P. falciparum luciferase reporter growth, 96 h. AID 504834, 2011; further: potency means the concentration at half of the fitted maximal effect; on the % scale 0 is the no-effect control and ±100 the full control effect
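Two-generation exposure (96 h) targets delayed-death phenotype. Reporter parasites carrying integrated firefly luciferase, in red cells at 2% hematocrit and 0.05% parasitemia final, kept at 37 C, 5% CO2; luminescence loss indicates inhibition.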
Pf growth 48h – Primary qHTS for delayed death inhibitors of the malarial parasite plastid, 48 hour incubation | P. falciparum luciferase growth in erythrocytes, 48 h | Potency, µM (top dose mostly 28.7 µM), inactives show at the highest dose activity change, negative = inhibition, usual class: inhibitors | AID 504832, 2011 | hit rate 5.9% among 310,000; further: potency means the concentration at half of the fitted maximal effect; on the % scale 0 is the no-effect control and ±100 the full control effect
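Luciferase-expressing parasites in RBCs, 2% Hct / 0.1% parasitemia final; RPMI 1640 + 0.5% Albumax; 37 C, 5% CO2, one generation; luminescence read-out, lower signal = inhibition.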
NS1 inh – qHTS Assay for Inhibitors of Influenza NS1 Protein Function; Potency, µM (top dose mostly 46.1 µM), for the others: at the top dose activity, positive = more growth; hit rate 0.4% among 270,000; AID 2326, 2010; calls by dose curve; further: potency means the concentration at half of the fitted maximal effect; actives are rising curves; nearly all actives have a fitted effect of over 50% in size
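OD600 was taken as the measure of yeast growth restored by compound in an NS1-expressing S. cerevisiae strain. Cells had been washed out of glucose medium and diluted 1:100 into galactose -URA medium, pH 6.0.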
Starred values were filed as active, the others as inactive; u = inconclusive; x = not tested or not shown; [ ] = dose if it differs, or a comment. In the library only some 21% were active in any assay of this set; here they are far more common. Unless noted, the call rests on the fitted dose curve; in most records, active means well fitted curve in the direction sought with a large enough effect; inconclusive means small, poorly fitted or top-dose-only effect, or another doubt; inactive means no such curve, though single readings can be large; an effect the other way counts as inactive or inconclusive.

SMILES	CHX counter	Shiga toxin inh	Giardia FBPA inh	Pf growth 96h	Pf growth 48h	NS1 inh
COc1ccc(NC(=O)CN(C)CC(=O)Nc2cccc(C(C)=O)c2)cc1	-2	24	-28%	-30%	-31%	7%
Cc1cccc(NC(=O)NCCN2CCN(c3ccccc3)CC2)c1C	-2	-8	4%	u	-5%[0.00184 µM]	-1%
Fc1ccccc1CNc1nc(-c2cccnc2)nc2ccccc12	-9	-7	4%	5.2µM*	12µM*	-68%
CC(=O)Nc1ccc(C(=O)OCc2ccccc2Cl)cc1	42*	64*	10%	-82%	54%	-71%
Cc1ccc(CNC(=O)CCC2CCCN(Cc3cccc4ncccc34)C2)o1 (centres undefined)	11*	24	-1%	-22%	u	-7%
CCC(=O)N1CCc2cc(S(=O)(=O)CCC(=O)N3CCc4ccccc4C3)ccc21	5	12	6%	12µM*	-24%	-3%
COc1ccccc1-c1nc(N)n[nH]1	-1	-4	3%	u	-24%	2%
Cc1ccccc1OCC(=O)N/N=C/c1ccc2c(c1)OCCO2	31*	19	0%	2.6µM*	-1%	-20%
O=C(O)c1cc(NN=C2CCN(Cc3ccccc3)CC2)ccc1Cl	1	12	-19%	u	-6%	-1%
COc1cccc(NC(=O)C2CCN(c3ncccn3)CC2)c1	11*	25*	-3%	-16%	30%	-48%
O=C(CSc1ccc(-c2ccc(-n3cccn3)cc2)nn1)Nc1ccccc1F	x	x	x	6%	43%	x
Cc1cc(C)c(OCC(=O)Nc2ccc3c(c2)OCO3)cc1C	21*	16	1%	38%	24%	2%
CC(=O)c1ccccc1NC(=O)COC(=O)/C=C/c1ccc(OC(F)F)cc1	x	x	x	3%	1%	x
CCC(C)(C)n1nnnc1C(c1ccc2ncccc2c1)N1CCN(c2nc3ccccc3s2)CC1 (centres undefined)	11	11	-8%	-9%	5.2µM*	8%
CCCCc1c(C)c2cc(C)ccc2[nH]c1=O	-3	18	2%	-29%	x	-24%
CN(C)C(=O)Oc1ccc(OCc2n(C)c3ccccc3[n+]2C)cc1	-2	-3	4%	2.3µM*	u	8%
CN(C)C(=O)CN1C(=O)NC(c2ccccc2)(c2ccccc2)C1=O	-4	-11	4%	18%	25%	-13%
O=C(COc1ccc(Br)cc1Br)NC(=S)N1CCCc2ccccc21	48*	54	-23%	x	u	10%
O=C(NC1CCCCCC1)c1cccs1	38*	68*	-5%	-16%	u	-44%
CCN1CCc2c(sc(NC(=O)c3ccc(S(=O)(=O)N4CCOCC4)cc3)c2C(N)=O)C1	-3	-9	-15%	u	u	-45%
CCOc1ccc(-n2cc(C(=O)NCc3ccco3)c3cc(OC)c(OC)cc3c2=O)cc1	-2	-8	-2%	24%	5%	11%
COCCn1nnnc1SCC(=O)c1ccccc1	14*	34	0%	u	31%	-2%
COC(=O)C1=C(c2ccc(F)cc2OCc2ccccc2)C[C@@H]2CC[C@H]1N2C(=O)NCCOc1ccc(OC)cc1	x	x	x	3.3µM*	u	x
COc1ccc(Cn2c(=S)[nH]c3cc(C(=O)NCc4cccnc4)ccc3c2=O)cc1	-1	-13	-1%	19%	4%	x
COc1ccc(Cc2nnc(NC(=O)c3c(-c4ccccc4)noc3C)s2)cc1OC	-2	-13	0%	10µM*	u	-49%
SMILES	CHX counter	Shiga toxin inh	Giardia FBPA inh	Pf growth 96h	Pf growth 48h	NS1 inh
CC1c2cc3c(cc2CCN1C(=O)c1cccc(Cl)c1)OCCCO3 (centres undefined)	11	14	x	u	-7%	-26%
COc1cc(-c2cc(-c3ccc(O)cc3)nc(N)c2C#N)ccc1O	5	17	15%	5.9µM*	u	u
COc1ccc(-c2nsc3c(N4CCN(C(=O)c5ccco5)CC4)ncnc23)cc1	17	22	-1%	u	37%	-54%
CCCc1cc(-c2[nH]ncc2-c2ccc3c(c2)OCCCO3)c(O)cc1OC	-2	-33	-19%	x	3.7µM*	-69%
CCOC(=O)Cc1csc(NC(=O)/C=C/c2cccc(Br)c2)n1	12	21	-4%	-24%	9.3µM*	x
O=C(CSc1c[nH]c2ccccc12)N1CCCc2ccccc21	-2	-2	-12%	-6%	-29%	-17%
Nc1ccc(C(=O)N/N=C/c2cn(Cc3ccccc3F)c3ccccc23)cc1	19*	33*	-1%	-5%	-13%	-3%
COc1ccc(C2C(Oc3ccccc3)C(=O)N2c2cc(C)ccc2C)cc1OC (centres undefined)	-4	-4	-1%	-27%	-19%	22%
COc1ccc2ccccc2c1CNCCN1CCOCC1	3	-7	u	-26%	u	2%
CN(C)C1(CN=Cc2cc(Cl)cc([N+](=O)[O-])c2O)CCCCC1	5	-9	28%	-1%	-6%	-44%
O=C(NNC(=O)c1ccccc1Br)c1ccncc1	-4	-7	-3%	10µM*	24%	-6%
COC(=O)C1C(O)C(C)C(O)C(C)/C=C\C=C(/C)C(=O)Nc2c(C)c(OC(C)=O)c3c(c2O)C(=O)C(C)=C2OCOC(=C23)/C(C)=C/C(C)(O)C(O)C(C)C1O (centres undefined)	-6	-9	u	9.3µM*	12µM*	10%
CCOC(=O)Cn1c(C)[n+](CC(=O)c2ccccc2)c2ccccc21	-4	-3	3%	5.2µM*	u	-3%
CC(C)OC(=O)CC1C(=O)NCCN1C(=S)NC(=O)CCc1ccccc1 (centres undefined)	-3	-13	-9%	0%	3%	1%
CC(=O)NC(Cc1ccc(N(CCCl)CCCl)cc1)C(=O)NC(CC(C)C)C(=O)O (centres undefined)	0	-6	-26%	10µM*	14%	7%
CCC(=O)Nc1sc(C(=O)Nc2ccccc2F)c(C)c1C(=O)OC	7	52*	0%	2.1µM*	6%	-3%
CC(=O)Oc1ccc(C2OC(=O)c3ccccc3N2C(C)=O)cc1 (centres undefined)	-1	-12	1%	-8%	x	-9%
Cc1ccccc1OCCC(=O)Nc1ccc(F)c(Cl)c1	1	21	0%	-12%	-4%	-48%
COc1cccc(N(CC(=O)NCC2CCCO2)C(=O)CCC(=O)Nc2nccs2)c1 (centres undefined)	0	-12	-3%	48%	u	1%
CCOC(=O)N1CCC(NC(=O)CSCc2nc(-c3ccc(OCC)cc3)oc2C)CC1	10	8	x	-2%	12µM*	-24%
